# IL-1B inflam inh: qHTS for Inhibitors of Inflammasome Signaling: IL-1-beta AlphaLISA Primary Screen. AID 743279, 2014. 4.7% of 360,000 active. activity change, % at 57.5 µM. THP-1 LPS/ATP IL-1B secretion, AlphaLISA, 16 h; hits give low values; in the data active = activity change below about -50%; inconclusive = mostly about -30% to -49%; also: % is scaled to controls: 0 for no effect and ±100 for the full control effect
#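 Secreted IL-1B measured by AlphaLISA bead assay after 16 h compound exposure of THP-1 cells; compounds (final up to 57.5 uM) added 1 h before LPS (250 ng/mL) and ATP (1.25 mM) stimulation; lower signal means less secretion.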
# Giardia kill: Small Molecules that selectively kill Giardia lamblia: qHTS. Giardia lamblia trophozoite viability. AID 540267, 2011. 0.15% of 340,000 active. activity change, % at 7.66 µM, hits read low; in the data active = activity change below about -80%; inconclusive = between about -30% and that limit;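 also: parasites exposed to compound for two days anaerobically before the ATP read; % is scaled to controls: 0 for no effect and ±100 for the full control effect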
#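 Trophozoites 100 cells/well + cpd; 48 hrs, 37 deg C, anaerobic. ATPLite 1-Step added, 15-30 min RT, luminescence read (ATP-based viability).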
# TGFb inhibitor: qHTS for Inhibitors of TGF-b | HepG2 CAGA-GFP TGF-b/SMAD3 reporter, GFP fluorescence, 18 h; TGF-beta stimulated, 500 pg/mL final | Potency, µM (top dose mostly 46.1 µM), for inactives: at the highest dose activity, negative = inhibition, most hits filed as inhibitors | 1.2% of 410,000 active | AID 588855, 2011; also: potency is read from the fitted curve at half-maximal effect; % is scaled to controls: 0 for no effect and ±100 for the full control effect; nearly all actives have a fitted effect of over 65% in size
#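 TGF-beta reporter screen: HEPG2 CAGA-GFP, 1% FBS, 500 pg/mL TGF-beta final, 18 h; per-cell GFP summed per well; curves fitted and categorized by class.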
# HT1080 IDH1KD tx: qHTS for induction of synthetic lethality in tumor cells producing 2HG: qHTS for the HT-1080-IDH1KD cell line; HT-1080 IDH1 knockdown viability, ATP luminescence, 48 h; Potency, µM (series often up to 46.1 µM), inactives show at the top dose activity, negative = toxicity, actives largely listed as cytotoxic; 2% of 360,000 active; AID 686971, 2013;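 also: potency is read from the fitted curve at half-maximal effect; 0% = DMSO wells and -100% = cell-free medium wells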
#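 Knockdown cells (IDH1KD HT-1080) received compounds 2 h after plating at 750 cells/well and were kept 48 h at 37 °C in 5% FBS RPMI. A CellTiter-Glo luminescence read gave % activity for curve fitting.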
# HT1080NT lethal: qHTS for induction of synthetic lethality in tumor cells producing 2HG: qHTS for the HT-1080-NT fibrosarcoma cell line; 1.6% of 360,000 active; Potency, µM (highest dose often 46.1 µM), without a hit: at the top dose activity, negative = less viability, actives largely listed as cytotoxic; HT-1080-NT fibrosarcoma viability, CellTiter-Glo ATP luminescence, 48 h;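 also: NT is the 2HG producing partner of a matched IDH1 knockdown line; potency is read from the fitted curve at half-maximal effect; 0% = DMSO-treated cells and -100% = media-only wells without cells; nearly all actives have a fitted effect of over 55% in size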
#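 Toxicity toward the 2HG-producing NT line was scored as %Activity, normalised to DMSO and no-cell wells, from CellTiter-Glo luminescence after 48 hours' treatment.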
# HepG2 tox: qHTS for Inhibitors of TGF-b: Cytotox Counterscreen. HepG2 CAGA-GFP viability, ATP luminescence, 18 h. Potency, µM (doses to about 46.1 µM), without a hit: at the top dose activity change, negative = cytotoxicity, usual class: cytotoxic. 0.76% of 410,000 active. AID 588856, 2011; also: potency is read from the fitted curve at half-maximal effect
#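 CellTiter-Glo luminescence gave cytotoxicity after 18 hours at 37 degrees C. The cells were HepG2 CAGA-GFP in 1% FBS DMEM, stimulated with 500 pg/mL TGF-beta after compound addition. %Activity was normalised to no-cell wells (complete cell-killing) and DMSO (no toxicity), and curves were fitted and classified.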
# * = called active by the depositor; i = inactive; ? = inconclusive; nt = not tested or not shown; [ ] = another dose, or the depositor's remark. Compounds with a hit are over-represented: about 6.5% of the library has one in this group of screens. Unless noted, calls follow the shape of the dose curve; as a rule, active = well fitted curve in the direction sought with a large enough effect; inconclusive = small, poorly fitted or top-dose-only effect, or another doubt; inactive = no such curve, though single readings can be large; an effect the other way counts as inactive or inconclusive.
SMILES,IL-1B inflam inh,Giardia kill,TGFb inhibitor,HT1080 IDH1KD tx,HT1080NT lethal,HepG2 tox
CN(C)C(C)(C)C#CC(O)(c1ccccc1)c1ccccc1,0,-9,2%,-7%,-7%,-11%
COc1ccc(-n2c(Cc3cccn3C)nnc2SCC(=O)Nc2ccc3c(c2)OCCO3)cc1,-5,41,7%,0%,-3%,-11%
Cc1[nH]c(=O)c(C(=O)/C=C/c2ccccc2F)c2c1CCCC2,-97*,8,?,7.9µM*,7.9µM*,-85%
O=C(NCC1CCCO1)c1cc(-c2ccccc2)on1 (stereo not drawn),-80*,11,-2%,?,-18%,1%
CCc1cc(C(=O)N2CCN(C(=O)c3ccccc3)CC2)sc1C,-19,-9,0%,-1%,-1%,5µM*
CC1=Nc2cc(C(=O)NCCCOC(C)C)ccc2Sc2ccccc21,13,-8,-16%,8.2µM*,?,1%
COc1ccc(N2CC(C(=O)OC(C)C(=O)c3ccccc3)CC2=O)cc1 (stereo not drawn),10,-29,-13%,2%,-1%,-1%
COC(=O)c1ccc(N2CCN(C(=O)c3ccccc3)CC2)c(NC(C)=O)c1,-107*,-5,7%,14%,4%,7%
CCOC(=O)c1ccc(N2C(=O)c3n[nH]c(-c4cccs4)c3C2c2ccc(OCC)cc2)cc1 (stereo not drawn),nt,nt,1.6µM*,nt,nt,-64%
Cc1cc(-c2ccccc2)nc(N/N=C/c2ccccc2)n1,-7,0,?,-7%,0%,-46%
COc1cc(-c2cc(NC(C)=O)c3ncc(-c4ccc(C(C)=O)cc4)n3c2)cc(OC)c1OC,-64*,nt,?,?,-29%,3%
Cn1nnnc1SCCCNCc1cc(Cl)ccc1OCc1ccccc1F,nt,nt,-20%,nt,nt,-56%
CCOC(=O)C1(Cc2cccc(OC)c2)CCN(Cc2cccc(OCC)c2O)CC1,-90*,-24,-30%,-13%,?,-38%
Cc1cccc(C)c1OCCCn1c(CCNC(=O)C2CCCCC2)nc2ccccc21,nt,-6,11µM*,nt,nt,-94%
O=C(Cc1ccc(F)cc1)N1CCN=C1SCc1ccc([N+](=O)[O-])cc1,-64*,-12,-1%,-16%,-13%,2%
C/C(=N/NC(=O)c1nnn(-c2nonc2N)c1-c1ccccc1)c1ccc2c(c1)OCO2,-86*,-14,12%,-12%,-4%,20%
O=C(CSc1nc(-c2ccccc2)[nH]c1-c1ccccc1)Nc1ccc2c(c1)OCO2,nt,nt,11µM*,nt,nt,-47%
CC(C)(C)SCCNC(=O)CN(c1ccc(F)cc1)S(=O)(=O)c1ccccc1,-14,-14,5%,-1%,-1%,-6%
COc1cc(-c2nc3cnccn3c2Nc2ccc(C)cc2)ccc1O,65,-8,-27%,16µM*,?,-35%
CCOC(=O)c1c(C)c(C(=O)Nc2ccc(N(C)C)cc2)c(C)n1CC,-3,-6,-19%,7.1µM*,8.9µM*,2%
CCOC(=O)N1CCN(C(=O)CSc2cc(C)nc3c(-c4ccccc4OC)c(C)nn23)CC1,-10,12,?,11µM*,10µM*,-77%
COc1ccc(N)c2c1C(=O)c1ccccc1C2=O,-85*,-4,?,-24%,-9%,-14%
COc1ccc(-n2nnnc2C(c2ccccc2)N2CCN(C/C=C/c3ccccc3)CC2)cc1 (stereo not drawn),-55*,nt,?,?,?,-31%
CNC(=O)c1ccc(CNC(=O)OCC(F)(F)F)cc1,7,0,15%,7%,5%,1%
COc1ccc2nc(CNC(=O)C3CCC(=O)N(CCc4ccccc4)C3)[nH]c2c1 (stereo not drawn),i,-16,18%,12%,8%,-2%
SMILES,IL-1B inflam inh,Giardia kill,TGFb inhibitor,HT1080 IDH1KD tx,HT1080NT lethal,HepG2 tox
CCCS(=O)(=O)NCCc1cc2ccc(C)cc2[nH]c1=O,0,9,-5%,0%,7%,-4%
COc1ccc(OCC(=O)N2c3ccc(C)cc3C3CN(C)CCC32)cc1 (stereo not drawn),6,-10,-5%,0%,-15%,1%
C[C@H]1CN([C@@H](C)CO)C(=O)Cc2cc(NC(=O)CCC(F)(F)F)ccc2O[C@H]1CN(C)Cc1ccc(-c2ccccc2)cc1,-2,-8,13µM*,21µM*,23µM*,18µM*
CCC1CCCCN1CCCNC(=O)c1cn(CC)c2ccc(S(=O)(=O)N3CCc4ccccc4C3)cc2c1=O (stereo not drawn),-99*,0,10%,-6%,0%,-7%
Cc1cnc(C(=O)NNC(=O)c2ccc(Br)cc2)cn1,77,-12,-2%,21µM*,?,-6%
COc1ccc(NC(=O)c2csc(Cc3ccc(Cl)cc3)n2)cc1,-4,-30,-14%,0%,2%,-1%
CCn1cc(C(=O)NCCCN2CCCC(C)C2)c(=O)c2cc(S(=O)(=O)N3CCc4ccccc4C3)ccc21 (stereo not drawn),-104*,2,-29%,21µM*,?,-32%
CC(=O)Nc1cc(-c2nc3cc(Cl)ccc3o2)ccc1C,nt,nt,-2%,nt,nt,-13%
COc1ccc(OCCn2c(CCNC(=O)C3CCCCC3)nc3ccccc32)cc1,nt,13,-2%,nt,nt,-21%
Cn1c(SCC(N)=O)nnc1C1CCN(S(=O)(=O)c2ccccc2C(F)(F)F)CC1,0,1,-5%,-4%,-2%,-24%
O=C1NC(=S)S/C1=C\C=C\c1ccc([N+](=O)[O-])o1,-98*,-86*,2.2µM*,5.2µM*,5.8µM*,-105%
CC(=O)Nc1ccc(CN2C(=O)C(Cc3ccccc3)ON=C2c2cccc(F)c2)cc1 (stereo not drawn),0,nt,-3%,-24%,-11%,-6%
COc1cc2c(C(=O)OCCN(C)C)c(CSc3ccccc3)n(C)c2cc1Br,16,8,-1%,17%,14%,-22%
O=C(NCC(c1ccc2c(c1)OCO2)N1CCN(c2ccccc2F)CC1)c1ccccc1F (stereo not drawn),nt,nt,10µM*,nt,nt,-4%
c1ccc(-c2nc(NCCCn3ccnc3)c3oc4ccccc4c3n2)cc1,-79*,28,?,?,?,20µM*

# Source: PubChem BioAssay (National Center for Advancing Translational Sciences (NCATS))
